From the supplement of paper PMC9844399
Counter-ions that a name gives are not always drawn.

tested on: HeLa; assay: nuclear count per well, robust Z-score vs DMSO; higher = more cells (less toxicity); conditions: 10 µM; 6 h
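Also: Hoechst-stained nuclei counted by automated confocal imaging of four fields per well in 384-well plates, with the robust Z-score based on the per-plate DMSO median and robust SD.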

| SMILES | nuclear count per well |
| --- | --- |
| Cc1coc2c1C(=O)C(=O)c1c-2ccc2c1CCCC2(C)C [Tanshinone IIA] | -0.142 |
| COC(=O)N[C@H](C(=O)N[C@@H](Cc1ccccc1)[C@@H](O)CN(Cc1ccc(-c2ccccn2)cc1)NC(=O)[C@@H](NC(=O)OC)C(C)(C)C)C(C)(C)C [Atazanavir] | 0.325 |
| S=c1[nH]cnc2nc[nH]c12 [Mercaptopurine Hydrate] | -0.0295 |
| CO[C@H]1C[C@@H]2CC[C@@H](C)[C@@](O)(O2)C(=O)C(=O)N2CCCC[C@H]2C(=O)O[C@H]([C@H](C)C[C@@H]2CC[C@@H](OC(=O)C(C)(CO)CO)[C@H](OC)C2)CC(=O)[C@H](C)/C=C(\C)[C@@H](O)[C@@H](OC)C(=O)[C@H](C)C[C@H](C)/C=C/C=C/C=C/1C [Temsirolimus] | 0.576 |
| CO[C@@]1(NC(=O)C2SC(=C(C(N)=O)C(=O)O)S2)C(=O)N2C(C(=O)O)=C(CSc3nnnn3C)CS[C@@H]21 (some centres undefined) [Cefotetan Disodium] | -0.393 |
| NCCc1ccc(O)c(O)c1 | 0.526 |
| COc1ccc2c(c1)CCC1C2CCC2(C)C(NCCCCCCN3C(=O)C=CC3=O)CCC12 (centres undefined) | -2.53 |
| Cc1occc(=O)c1O [Maltol] | 0.616 |
| CCCC(CCC)C(=O)O [Sodium Valproate] | -0.225 |
| CN(C)CCCOc1nn(Cc2ccccc2)c2ccccc12 [Benzydamine hydrochloride] | -1.28 |
| CCCCc1nc(Cl)c(CO)n1Cc1ccc(-c2ccccc2-c2nnn[nH]2)cc1 [Losartan potassium] | 0.167 |
| CCC[C@H](N[C@H]1CCc2cc(F)cc(F)c2C1)C(=O)Nc1cn(C(C)(C)CNCC(C)(C)C)cn1 | 2.56 |
| COc1cc2c(cc1OC)-c1c/c(=N\c3c(C)cc(C)cc3C)n(C)c(=O)n1CC2 [Trequinsin] | 0.483 |
| COCCCCCCCCCCCC(=O)O [12-Methoxydodecanoic acid] | 0.27 |
| CC/C=C\C/C=C\C/C=C\CCCCCCCC(=O)O [Linolenic acid (18:3 n-3)] | -0.431 |
| OCCN1C[C@H](O)[C@@H](O)[C@H](O)[C@H]1CO [Miglitol] | -0.458 |
| CCCCC/C=C\C\C=C/C=C/C=C/CC(=O)CCCC(=O)O [5-Ketoeicosatetraenoic acid] | -0.142 |
| CC[C@H](C)[C@H](N)C1=N[C@H](C(=O)N[C@@H](CC(C)C)C(=O)N[C@H](CCC(=O)O)C(=O)N[C@H](C(=O)N[C@H]2CCCCNC(=O)[C@H](CC(N)=O)NC(=O)[C@@H](CC(=O)O)NC(=O)[C@H](Cc3cnc[nH]3)NC(=O)[C@@H](Cc3ccccc3)NC(=O)[C@H]([C@@H](C)CC)NC(=O)[C@@H](CCCN)NC2=O)[C@@H](C)CC)CS1 [Bacitracin] | 0.532 |
| CN(C)CCC(c1ccc(Cl)cc1)c1ccccn1 (centres undefined) [Chlorpheniramine Maleate] | 0.425 |
| COc1cc(Br)c(Nc2nc(-c3c(C)nc4ncccn34)cs2)c(Br)c1 | -2.28 |

| SMILES | nuclear count per well |
| --- | --- |
| Nc1ncn([C@@H]2O[C@H](CO)[C@@H](O)[C@H]2O)c(=O)n1 [Azacitidine] | 1.08 |
| CC(C)(Oc1ccc(CCNC(=O)c2ccc(Cl)cc2)cc1)C(=O)O [bezafibrate] | -0.397 |
| COC(=O)C1=C(C)NC(C)=C(C(=O)OCCCN2CCC(c3ccccc3)(c3ccccc3)CC2)[C@H]1c1cccc([N+](=O)[O-])c1 [Niguldipine] | 0.44 |
| C#C[C@]1(O)CC[C@H]2[C@@H]3CCc4cc(O)ccc4[C@H]3CC[C@@]21C [Ethinyl estradiol] | 0.192 |
| CC(/C=C/c1cccc(Oc2ccc(F)cc2)c1)N(O)C(N)=O (centres undefined) | 0.056 |
| COCCCC/C(=N\OCCN)c1ccc(C(F)(F)F)cc1 [Fluvoxamine Maleate] | 1.04 |
| CCC[C@@H]1C[C@@H](C(=O)N[C@@H]([C@H]2O[C@H](SC)[C@H](O)[C@@H](O)[C@H]2O)[C@H](C)Cl)N(C)C1 | -0.00882 |
| CC[C@@H]([C@H](C)O)n1ncn(-c2ccc(N3CCN(c4ccc(OC[C@@H]5CO[C@@](Cn6cncn6)(c6ccc(F)cc6F)C5)cc4)CC3)cc2)c1=O [Posaconazole] | -0.000264 |
| CCCCC/C=C\C/C=C\C/C=C\C/C=C\CCCC(=O)OC(CO)CO [2-Arachidonoylglycerol] | -1.06 |
| CN(C/C=C/c1ccccc1)Cc1cccc2ccccc12 | -0.367 |
| CN(C)CCc1c[nH]c2ccc(Cn3cncn3)cc12 [Rizatriptan Benzoate] | 1.79 |
| CN1CCC(=C2c3ccccc3C=Cc3ccccc32)CC1 [Cyproheptadine hydrochloride sesquihydrate] | 1.34 |
| O=c1n(CCCN2CCN(c3cccc(Cl)c3)CC2)nc2ccccn12 | 1 |
| COc1ccccc1OCC(O)CN1CCN(CC(=O)Nc2c(C)cccc2C)CC1 (centres undefined) [Ranolazine dihydrochloride] | 1.21 |
| CN(C)CCOc1ccc(/C(=C(/CCCl)c2ccccc2)c2ccccc2)cc1 [Toremifene citrate salt] | -0.552 |
| CN1CCc2cccc3c2[C@H]1Cc1ccc(O)c(O)c1-3 | -0.0769 |
| CC(=O)c1ccc(S(=O)(=O)NC(=O)NC2CCCCC2)cc1 [Acetohexamide] | 0.532 |
| CC(C)CCN1c2nc(Nc3cc(F)c(O)c(F)c3)ncc2N(C)C(=O)C1C (centres undefined) | 1.03 |
| CCN1CCCC1CNC(=O)c1cc(S(=O)(=O)CC)c(N)cc1OC (centres undefined) [Amisulpride] | 0.85 |
